Bioassay records as filed in PubChem.
DT40 TDP1 no CPT: qHTS for Inhibitors of human tyrosyl-DNA phosphodiesterase 1 (TDP1): qHTS in cells in absence of CPT | actives 15% (n = 420,000) | Potency, µM (highest dose often 46.2 µM), without a hit: at the highest dose activity change, negative = growth inhibition, actives largely listed as inhibitors | DT40 Tdp1-/- hTDP1 cells, no CPT, ATP luminescence, 48 h; also: potency is read from the fitted curve at half-maximal effect; nearly all actives have a fitted effect of over 55% in size
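Stably hTDP1-transfected Tdp1-null chicken DT40 cells were treated with library compounds minus camptothecin and grown for at least 48 hr at 37 °C, after which cellular ATP was quantified by luminescence.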
LDHA block: inhibitors of human lactate dehydrogenase A; P00338; purified LDHA, NADH/diaphorase-resazurin fluorescence; stronger effect = lower value; activity change, % (values are at about 110 or 230 µM); actives 0.15% (n = 480,000); AID 1347041; in the data active = activity change below about -30%; inconclusive = mostly about -25% to -30%;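 also: plate controls were DMSO wells for no effect and wells without enzyme for full effect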
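Human LDH5 at 2 nM final in Tris HCl pH 7.4 with 0.06 mM NADH and 0.2 mM pyruvate, reacted 5 minutes at room temperature. Remaining NADH coupled via diaphorase/resazurin; resorufin fluorescence read at 0 and 20 minutes, normalized to enzyme-free and DMSO wells.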
RORgamma inh: blocks mouse ROR gamma transcriptional activity; Potency, µM (highest dose often 53.6 µM), for the others: at the top dose activity change, negative = inhibition, usual class: inhibitors; P51450; AID 2551; Drosophila S2 Gal4-RORgamma UAS-luciferase reporter, 20 h; actives 5.4% (n = 310,000); also: potency is read from the fitted curve at half-maximal effect; nearly all actives have a fitted effect of over 60% in size
Target sequence (P51450 whole entry, looked up, the tested form may be a part): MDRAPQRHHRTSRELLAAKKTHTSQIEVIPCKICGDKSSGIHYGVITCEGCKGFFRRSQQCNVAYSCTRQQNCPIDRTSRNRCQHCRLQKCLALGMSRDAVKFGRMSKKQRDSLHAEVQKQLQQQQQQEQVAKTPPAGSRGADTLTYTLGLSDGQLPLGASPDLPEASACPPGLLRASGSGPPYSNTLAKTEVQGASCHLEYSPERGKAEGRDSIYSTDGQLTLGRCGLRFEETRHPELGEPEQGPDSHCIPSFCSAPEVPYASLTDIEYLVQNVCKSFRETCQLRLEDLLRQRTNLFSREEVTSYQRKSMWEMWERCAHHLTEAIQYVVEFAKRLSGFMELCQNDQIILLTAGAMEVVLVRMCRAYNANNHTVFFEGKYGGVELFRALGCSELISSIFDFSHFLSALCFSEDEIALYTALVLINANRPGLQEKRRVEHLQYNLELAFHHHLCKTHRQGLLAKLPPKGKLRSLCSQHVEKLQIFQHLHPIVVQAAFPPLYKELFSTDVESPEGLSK
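Using a luciferase readout, inhibitors were identified by reduced reporter activity in Drosophila cells coexpressing a copper-inducible Gal4–ROR gamma fusion and UAS-driven Photinus luciferase, incubated 20 hr after 700 uM copper sulfate.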
IL-1B inflam inh: inhibitors of inflammasome signaling (IL-1 beta secretion) | THP-1 LPS/ATP IL-1B secretion, AlphaLISA, 16 h; stronger effect = lower value | activity change, % at 57.5 µM | actives 4.7% (n = 360,000) | AID 743279; in the data active = activity change below about -50%; inconclusive = mostly about -30% to -49%
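THP-1 cells pretreated 1 hr with compounds (up to 57.5 uM final), then stimulated with LPS (250 ng/mL final) plus ATP (1.25 mM final); secreted IL-1B measured by AlphaLISA after 16 hr, decreased signal indicating inhibition.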
Gal4-VP16 FLuc: counter-screen for ROR gamma inhibitors: Gal4-VP16 reporter; Drosophila S2 Gal4-VP16 UAS-luciferase, luminescence, 20 h; Potency, µM (top dose mostly 53.6 µM), without a hit: top-dose activity, negative = inhibition, most hits filed as inhibitors; actives 3.5% (n = 310,000); AID 2546;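 also: Gal4-VP16 expression switched on by copper sulfate through the metallothionein promoter; potency is read from the fitted curve at half-maximal effect; nearly all actives have a fitted effect of over 50% in size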
TDP1 cell CPT: growth inhibition of DT40 Tdp1-/-;hTDP1 cells with camptothecin (screen for TDP1 inhibitors). chicken DT40 Tdp1-/-;hTDP1 cells + 20 nM CPT, ATP luminescence, 48 h. Potency, µM (highest dose often 46.2 µM), inactives show at the top dose activity change, negative = growth inhibition, most hits filed as inhibitors. actives 12% (n = 420,000); also: potency is read from the fitted curve at half-maximal effect; nearly all actives have a fitted effect of over 55% in size
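Chicken DT40 Tdp1-/- cells complemented with human TDP1, 400 cells/well, exposed to compounds plus 20 nM camptothecin for at least 48 h at 37 C; viability read as ATP content by CellTiter-Glo luminescence.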
* marks the source's active call; other numbers are inactive results; ? = inconclusive; · = not tested or not shown; [ ] = another dose, or the depositor's remark. Compounds with a hit are over-represented: about 18% of the library has one in this group of screens. Unless noted, calls follow the shape of the dose curve; as a rule, active = well fitted curve in the direction sought with a large enough effect; inconclusive = small, poorly fitted or top-dose-only effect, or another doubt; inactive = no such curve, though single readings can be large; an effect the other way counts as inactive or inconclusive. Unless noted, % is scaled to controls: 0 for no effect and ±100 for the full control effect.

SMILES | DT40 TDP1 no CPT | LDHA block | RORgamma inh | IL-1B inflam inh | Gal4-VP16 FLuc | TDP1 cell CPT
CCCCC(CC)C(=O)Nc1ccccc1F (stereo not given) | · | 15.4 | · | · | · | ·
COc1ccc(S(=O)(=O)N2CCN(c3c(C)cccc3C)CC2)cc1OC | -19.5% | 3.3 | -26.1% | 20.4 | ? | ?
CCS(=O)(=O)Nc1ccc(-c2nnc(SCC(=O)OC)o2)cc1 | -46.8% | -2.3 | ? | -85.5* | -1.9% | -5.2%
NC1=NC(=Nc2ccccc2)c2ccccc21 | ? | 3.3 | 0.0% | ? | 1.0% | ?
CCOC(=O)c1c(N)sc2c1CCC(CC)C2 (stereo not given) | -15.7% | 4.0 | ? | -13.1 | 16.5% | 1.5%
Cc1ccc(CNC(=O)c2cnn(-c3cccc(C)c3)c2C2CCN(C(=O)OC(C)(C)C)CC2)cc1 | 23.1µM* | 3.2 | · | · | · | 16.4µM*
Cc1noc(/C=C/Nc2ccc(F)cc2F)c1[N+](=O)[O-] | ? | -9.1 | ? | -12.6 | -6.1% | 3.4%
O=C(Cc1c(Cl)cccc1Cl)OCc1ccc(Cl)cc1Cl | · | 0.9 | · | · | · | ·
Oc1ccc(Cl)cc1C1C=C(c2ccc3c(c2)OCO3)NC(c2ccc(Cl)cc2)N1 (stereo not given) | 6.31µM* | 1.0 | · | · | · | 3.98µM*
O=C(NCc1ccc2c(c1)CCN2C(=O)c1ccc(F)cc1)c1cc2ccccc2[nH]1 | ? | 2.0 | · | · | · | 16.4µM*
Cc1nc2n(c(=O)c1C)CN(Cc1cccnc1)CN2c1ccc(Cl)cc1Cl | · | 1.0 | · | · | · | ·
Cc1ccc2c(=O)cc(C(=O)Nc3onc4c3CC(C)CC4)oc2c1C (stereo not given) | · | -1.7 | · | · | · | ·
O=C(O)c1cccnc1SC1CC(=O)N(c2ccccc2)C1=O (stereo not given) | 7.7% | -6.4 | -2.0% | 5.2 | 1.0% | -14.5%
O=C(/C(=C/c1ccccc1)n1cncn1)c1ccc(Cl)cc1Cl | ? | -6.8 | 23.9% | -100.4* | ? | 5.6%
COc1ccc(C)cc1NC(=O)CNC(=O)CNc1cccc(Cl)c1 | · | -15.0 | · | · | · | ·
Cc1cccc(NC(=S)NC(=O)c2cc(-c3ccccc3)nc3ccccc23)c1 | ? | -5.3 | 2µM* | 15.3 | 5.62µM* | 20µM*
CC(C)CN1CCN(c2nc3c(c(=O)[nH]c(=O)n3C)n2Cc2ccccc2F)CC1 | · | -0.1 | · | · | · | ·
Cc1nc(-c2ccc(S(=O)(=O)Nc3ccc(Cl)cc3C)cc2)co1 | · | 8.3 | · | · | · | ·
O=C(Cn1cnc([N+](=O)[O-])n1)N/N=C/c1cccc(Cl)c1 | 0.4% | 1.9 | -24.9% | 20.9 | 7.0% | -13.9%
CCCOc1ccc(S(=O)(=O)NCCO)cc1 | · | 0.4 | · | · | · | ·
CCOc1ccccc1Nc1sc(C(=O)c2ccccc2)c(N)c1C(=O)NCCc1ccccc1 | ? | 1.6 | · | · | · | ?
Cc1ccccc1OCCN1C(=O)C(=O)c2cccc(C)c21 | 0.92µM* | 17.8 | -4.5% | -12.8 | -25.5% | 1.3µM*
Cc1cc(C)cc(SCc2noc(C(=O)NCCN(C)C)c2C(=O)NCCN(C)C)c1 | 14.6µM* | -8.0 | · | -15.6 | · | ?
Cc1ccc(C)c(N(C(=O)c2snc(C(N)=O)c2N)C(C(=O)NCC2CCCO2)c2cccs2)c1 (stereo not given) | 8.2µM* | -3.2 | 25.3% | 28.3 | 6.4% | 7.31µM*
Cc1cc(Cl)n2ncc(-c3ccccc3)c2n1 | 29.1µM* | 2.3 | 15.8µM* | -98.9* | ? | ?
CCCCNC(=O)c1nc(-c2cc3ccccc3[nH]2)oc1-c1ccccc1 | 16.4µM* | -4.9 | · | 6.0 | · | ?
O=C(NCCC(c1ccccc1)c1ccccc1)NNc1cnccn1 | · | 5.5 | · | · | · | ·
Cc1cccc(C)c1Nc1c(-c2ccccn2)nc2ccccn12 | 6.51µM* | 2.0 | 11.2µM* | 32.2 | -9.4% | 6.51µM*
Cc1nnc(SC2CC(=O)N(c3ccccc3)C2=O)s1 (stereo not given) | 20.6µM* | -4.9 | 1.12µM* | 6.1 | 1µM* | 3.66µM*
